About 320 (3.2%) of roughly 10,000 compounds were called active. Cut-off read from the data, not from the text of the source: active = CPE inhibition mostly above about 9.1% (no sharp cut-off); inactive = mostly below about 7.2%. The full list was thinned out, with actives kept by preference.
assay: Dengue virus cytopathic effect inhibitors, cell-based, CPE readout, HTS (AID 540333); conditions: Dengue virus CPE inhibition in host cells, at 20 µM; stronger effect = higher value

| Structure (SMILES) | CPE inhibition |
| --- | --- |
| CCOc1cc(/C=C(\C#N)C(N)=O)ccc1OS(=O)(=O)c1ccccc1 | 0.64% (inactive) |
| O=C(Nc1nc2ccc3ccccc3c2s1)c1ccc(N2CCCCC2)c([N+](=O)[O-])c1 | 13.2% (active) |
| CCN1CCS/C1=C/C=C/C1=[N+](CC)CCS1 | 0.14% (inactive) |
| CC(=O)c1ccc(NC(=O)CN2C(=O)/C(=C/C(C)=C/c3ccccc3)SC2=S)cc1 | 0.22% (inactive) |
| COc1cc(C(=O)NCC(c2cccs2)N(C)C)cc(Cl)c1OC(C)C (stereo not drawn) | 0.015% (inactive) |
| COc1cc(C(=O)NNC(=S)NC(=O)c2ccc(Cl)cc2)cc(OC)c1OC | 2.02% (inactive) |
| Cc1cccc(OCCC(=O)Nc2ccc(C)c(S(=O)(=O)N3CCCCC3)c2)c1 | 16.7% (active) |
| Cc1c(C#N)c(N)nc2c3c(sc12)NC(=O)CC3c1ccc(Cl)cc1 (stereo not drawn) | 0.18% (inactive) |
| O=C(C[n+]1cc(-c2ccc(Cl)cc2)n2c1CCC2)N1c2ccccc2Sc2ccccc21 | 2.13% (inactive) |
| COc1ccccc1NC(=O)c1c(Nc2ccccc2C)sc(C(=O)Nc2cccc(Cl)c2)c1N | 0.08% (inactive) |
| CC(C)COP(=O)(c1ccc(N(C)C)cc1)C(Nc1ccccc1)c1cccnc1 (stereo not drawn) | 0.73% (inactive) |
| O=C(COC(=O)CNS(=O)(=O)c1cccc(Br)c1)Nc1ccccc1Sc1ccccc1 | inactive |
| Cc1ccc2[nH]c(=O)cc(C(=O)OCC(=O)c3ccccc3)c2c1 | inactive |
| CCOc1ccc(CSC(=N)N)cc1 | 0.245% (inactive) |
| COc1cc2cc(CN(Cc3cccs3)C(=S)Nc3ccccc3)c(=O)[nH]c2cc1OC | 6.21% (inactive) |
| CC(=O)c1c(C)[nH]c(C(=O)Nc2nc(-c3ccccc3)c(C)s2)c1C | 0.6% (inactive) |
| CCC(C(=O)OCC(=O)Nc1ccccc1-c1ccccc1)c1ccccc1 (stereo not drawn) | 4.5% (inactive) |
| CC(=O)Nc1ccc(Nc2nc(C)c([N+](=O)[O-])c(Nc3ccc(NC(C)=O)cc3)n2)cc1 | inactive |
| COC(=O)c1ccccc1NC(=S)N(Cc1ccc2c(c1)OCO2)Cc1cc2ccc(OC)cc2[nH]c1=O | 23.8% (active) |
| O=C(COC(=O)c1cccc(NS(=O)(=O)c2ccc(F)c(F)c2)c1)NC(=O)NC1CCCCC1 | 3.8% (inactive) |

| Structure (SMILES) | CPE inhibition |
| --- | --- |
| COc1ccccc1-c1nnc(NC(=O)C2=COCCO2)o1 | 0.3% (inactive) |
| COc1ccc(NS(=O)(=O)c2ccc3nc(COc4ccc(Cl)c(C)c4)[nH]c3c2)cc1 | 1.16% (inactive) |
| Cn1c(SCC(=O)N2c3ccccc3CCc3ccccc32)nnc1-c1ccc(O)cc1 | inactive |
| CC(C)CNC(=S)Nc1ccc(S(N)(=O)=O)cc1 | 0.36% (inactive) |
| Cc1ccc(NS(=O)(=O)c2ccc3c(c2)C(=O)c2ccccc2C3=O)c(C)c1 | 4.82% (inactive) |
| COc1ccc(-c2nc(NC(=O)c3ccc(OCC(=O)Nc4ccc(F)cc4)c(OC)c3)sc2C)cc1 | 12.6% (active) |
| COC(=O)c1ccc(CNC(=O)COC(=O)CC23CC4CC(CC(Br)(C4)C2)C3)cc1 | inactive |
| O=C(COC(=O)/C(=C/c1cccs1)c1cccs1)NC(c1ccccc1)c1ccccc1 | 17.2% (active) |
| Cc1ccc(CCNC(=O)CN(C)S(=O)(=O)c2cnc[nH]2)cc1 | inactive |
| CCOC(=O)[C@@H]1[C@H]2COc3ccccc3[C@H]2N2C(=O)N(c3cccc(Cl)c3)C(=O)[C@]12C | 0.045% (inactive) |
| CCNC(=S)N1CCN(CC(=O)Nc2ccc(Br)cc2)CC1 | 2.06% (inactive) |
| CCN1C(=O)[C@H]2[C@@H](c3ccc(C)cc3)N3C(=O)N(c4ccccc4)C(=O)[C@@]3(CC)[C@H]2C1=O | inactive |
| O=C(c1cccc(NS(=O)(=O)c2ccc(F)c(F)c2)c1)N1CCN(C(c2ccccc2)c2ccccc2)CC1 | 39.5% (active) |
| CCSc1ccc([C@@H]2[C@@H]3C(=O)N(C)C(=O)[C@@H]3[C@]3(C(=O)OC)CCCCN23)cc1 | inactive |
| C/C(=N\NC(=S)NCCc1ccccc1)c1ccc(Cl)cc1 | 1.61% (inactive) |
| CNC(=S)N(Cc1cccs1)Cc1cc2cc(OC)ccc2[nH]c1=O | inactive |
| COc1ccccc1CNC(=O)C(NS(=O)(=O)c1ccc2c(c1)OCCO2)C(C)C (stereo not drawn) | inactive |
| O=C1NC(c2ccc(-c3ccccc3[N+](=O)[O-])o2)C(C(=O)c2ccc(Cl)cc2)C(O)(C(F)(F)F)N1 (stereo not drawn) | 30.5% (active) |
| COC(=O)Cc1ccc(NC(=S)NCc2ccc(Cl)cc2)cc1 | inactive |
| O=C(NC(=S)N1CCN(c2ccc(F)cc2)CC1)C12CC3CC(CC(C3)C1)C2 | 0.245% (inactive) |

| Structure (SMILES) | CPE inhibition |
| --- | --- |
| Cc1cc(C(=O)COc2ccc(C#N)cc2)c(C)n1-c1ccc2c(c1)OCO2 | 9.11% (inactive) |
| CC(C)(C)[C@H]1C=C(C(=O)Nc2ccccc2)O[C@@H](OCCCCO)C1 | inactive |
| O=C(CSc1nnc(SCc2cccc3ccccc23)s1)N/N=C/c1c[nH]c2ccccc12 | 23.8% (active) |
| C[C@]1(C(=O)NCCc2c[nH]c3ccccc23)C=C[C@@H](Cc2ccccc2)N1C(=O)c1ccccc1 | 19.4% (active) |
| COc1ccc(/C(O)=C2/C(=O)C(=O)N(CCCN(C)C)C2c2cccc(Cl)c2)cc1OC (stereo not drawn) | 0.13% (inactive) |
| S=C(Nc1ccc(Br)cc1)NC1CCCCC1 | 4.99% (inactive) |
| S=C1NCCOCCNC(=S)NCCOCCOCCOCCN1 | inactive |
| O=C(Nc1cccc(Cl)c1)c1ccc(F)c(S(=O)(=O)NCc2ccc3c(c2)OCO3)c1 | 5.79% (inactive) |
| CCOC(=O)C1=C(O)/C(=C/c2ccc(OCC(=O)O)c(OCC)c2)SC1=Nc1ccc(OC)cc1 | 0.63% (inactive) |
| COc1ccc(COc2ccccc2C(=O)NCc2ccccc2)cc1F | 1.67% (inactive) |
| O=C(NCc1nnc(SCc2ccc(C(F)(F)F)cc2)n1-c1ccccc1)C12CC3CC(CC(C3)C1)C2 | 9.12% (active) |
| Cc1ccc(S(=O)(=O)N/N=C2/CCCCC2C2CCCCC2)cc1[N+](=O)[O-] (stereo not drawn) | 0.01% (inactive) |
| O=C(/C=C/c1ccc(Br)cc1)NC(=S)Nc1ccc(S(=O)(=O)Nc2nccs2)cc1 | inactive |
| COc1ccc(CN(C)C2c3ccccc3-c3ccccc32)cc1 | 1.16% (inactive) |
| O=C(c1cc(-c2ccccc2)nn1CC1CC(c2cccnc2)=NO1)N1CCOCC1 (stereo not drawn) | 0.185% (inactive) |
| O=C(COC(=O)CC(c1ccccc1)c1ccccc1)Nc1cccc(F)c1 | inactive |
| CCOc1ccccc1N(CC(=O)Nc1ccc(S(=O)(=O)N2CCOCC2)cc1)S(=O)(=O)c1ccc(Cl)cc1 | 0.98% (inactive) |
| O=C(Cn1c(COc2ccc(Cl)cc2)nc2ccccc21)NCC(F)(F)F | inactive |
